Results filed as inconclusive are left out. Activity calls are given as the source filed them. How the source made its calls: active means hit-call score of the fitted dose curve at least 0.9, where 1 is the maximum; inconclusive means response in the unintended direction; inactive means score below 0.9.

One may read the AC50 as the concentration giving half of the maximal activity seen.

For this test, the target named is human Neonicotinoid receptor (NNR), CHRNA2 (gene 1135) (UniProt Q15822). Briefly: NVS_LGIC_hNNR_NBungSens: NovaScreen (NVS) Ligand-Gated Ion Channel Assay for human Neonicotinoid receptor (NNR) (AID 2283313). As for the experimental part: NVS_LGIC_hNNR_NBungSens is a biochemical, single-readout assay that uses extracted gene-proteins from Human neuroblastoma membrane cells in a tissue-based cell-free assay. Measurements were taken 2 hours after chemical dosing in a 48-well plate.NVS_LGIC_hNNR_NBungSens is one of one assay component(s) measured or calculated from the NVS_LGIC_hNNR_NBungSens assay. It is designed to make measurements of radioligand binding, a form of binding reporter, as detected with scintillation counting signals by Filter-based radiodetection technology.Data from the assay component NVS_LGIC_hNNR_NBungSens was analyzed into 1 assay endpoint. This assay endpoint, NVS_LGIC_hNNR_NBungSens, was analyzed in the positive analysis fitting direction relative to DMSO as the negative control and baseline of activity. Using a type of binding reporter, loss-of-signal activity can be used to understand changes in the binding as they relate to the gene CHRNA2. Furthermore, this assay endpoint can be referred to as a primary readout, because the performed assay has only produced 1 assay endpoint. To generalize the intended target to other relatable targets, this assay endpoint is annotated to the ion channel intended target family, where the subfamily is ligand-gated ion channel.
Chain of human Neonicotinoid receptor (NNR), CHRNA2 (gene 1135) (Q15822 whole entry, looked up): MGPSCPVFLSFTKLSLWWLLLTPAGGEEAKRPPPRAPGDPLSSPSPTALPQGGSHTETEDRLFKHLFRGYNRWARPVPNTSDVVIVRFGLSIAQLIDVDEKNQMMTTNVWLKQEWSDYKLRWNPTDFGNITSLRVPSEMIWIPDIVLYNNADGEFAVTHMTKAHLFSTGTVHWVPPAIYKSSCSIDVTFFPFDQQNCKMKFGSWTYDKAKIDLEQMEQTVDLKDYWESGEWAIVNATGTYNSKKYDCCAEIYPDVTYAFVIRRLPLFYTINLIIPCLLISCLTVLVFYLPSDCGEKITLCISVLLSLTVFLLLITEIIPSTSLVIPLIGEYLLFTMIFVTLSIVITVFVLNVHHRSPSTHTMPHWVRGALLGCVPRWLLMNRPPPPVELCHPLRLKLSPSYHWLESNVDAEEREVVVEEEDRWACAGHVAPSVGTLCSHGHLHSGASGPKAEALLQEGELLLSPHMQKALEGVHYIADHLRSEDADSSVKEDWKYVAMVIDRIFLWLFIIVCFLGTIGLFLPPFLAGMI
Binding assays used specific radioligands (tritiated, iodinated) with non-radioactive competitive displacement ligands in agonist or antagonist protocols (as indicated) and various reference compounds and inhibitors to titrate specific binding to receptors and transporters. Most enzyme assays (CYPs, kinases, phosphatases, proteases, HDACs) used recombinant protein and specific substrates (fluorescence mostly, some colorimetric and radioactive) and inhibitors, followed by a biochemical separation of substrate and product. All assays for the biochemical HTS were initially run in duplicate at a single concentration (10 uM for CYP450 assays and 25 uM for all others). Assay-chemical combinations meeting a pre-defined threshold (e.g., 30% inhibition and other criteria defined below) were then run in singleton concentration-response format with maximum concentration of 20 uM for CYPs and 50 uM for all others. Each assay was run with positive and negative controls, and concurrent controls on every plate. The follow-up (secondary) screen tested active chemical-pairs in concentration series, as well as a few additional assays not tested in the primary screen, some selected negative inactives, and several cases re-run in the concentration series for confirmatory purposes.
As to `S=C(S)NCCNC(=S)S.[Mn+2].[S-]C([S-])=NCCN=C([S-])[S-].[Zn+2]`, the call was inactive.
As to `O=C(c1ccc(OCCN2CCCCC2)cc1)c1c(-c2ccc(O)cc2)sc2cc(O)ccc12`, the AC50 is 16.7 µM (active).
The same measure, in the same setting: for `COc1ccc(OC(F)(F)F)cc1CN[C@H]1CCCN[C@H]1c1ccccc1` the value was 25 µM (active); for `CCCCCCCCCCCC[N+](C)(C)C`, 13.3 µM (active); for `COc1cccc(-c2ccc(/C=C\CN3CCCCCC3)cc2Cl)c1`, 22.6 µM (active).
Same read-out and setting: for `Clc1cc(Cl)c2c(c1)N=C1CCCCCN1C2` the value was 1.98 µM (active).
As to `S=C([S-])NCCNC(=S)[S-].[Mn+2]`, the result was inactive.
On to `CN(C)CCCN1c2ccccc2Sc2ccc(Cl)cc21`, for which the AC50 was 35.7 µM (active).
Turning to `Cc1[nH]cnc1C[C@H]1CCc2c(C)c3ccccc3n2C1=O`, the result was inactive.
Consider `Cc1cc(SC2=C(O)C[C@@](CCc3ccc(N)cc3)(C(C)C)OC2=O)c(C(C)(C)C)cc1CO`, for which the AC50 is 13.1 µM (active).
Same read-out and setting: for `Cn1cnc2c1c(=O)[nH]c(=O)n2C` the value was 15.4 µM (active).
`COc1cc(C(=O)NC2CCN(C)CC2)ccc1Nc1ncc2c(n1)N(C1CCCC1)CC(F)(F)C(=O)N2C`: the call was inactive.
Turning to `NC(=O)N(O)[C@@H]1C=C[C@H](Oc2cccc(Oc3ccc(F)cc3)c2)C1`, the AC50 is 41.2 µM (active).
Same read-out and setting: for `CCCOC(=O)NCCCN(C)C` the value was 7.3 µM (active); for `O=c1[nH]c2ccc(S(=O)CCN3CCC(Cc4ccc(F)cc4)CC3)cc2o1` (stereo unspecified), 5.31 µM (active).
`CNS(=O)(=O)c1cc(C(=O)N2CCC(CCN3C4CCC3CC(n3c(C)nc5ccccc53)C4)(c3cccc(F)c3)CC2)c(Cl)cc1F` (stereo unspecified): the compound was classed as inactive.
For the compound `CN1CCC[C@H]1c1cccnc1`, the AC50 was 1.3 µM (active).
For the compound `CCN(CC)CCNc1ccc(CNC=O)c2sc3ccc(OC)cc3c(=O)c12`, the call was inactive.
In the case of `CCCCCCCC(=O)O`, the AC50 is 37.4 µM (active).
Turning to `NCCOCCOCCN`, the outcome was inactive.
For the compound `COc1cc(S(=O)(=O)O)c(C)cc1N=Nc1c(O)ccc2cc(S(=O)(=O)O)ccc12`, the AC50 was 16.7 µM (active).

These data come from PubChem BioAssay (EPA / NIEHS).
